Tests used:
Conditions in all cases: concentration: 1 μM, replicates: in singlicate; n = 1
[1] = system: PIM1
[2] = system: PIM2
[3] = system: PIM3
[4] = system: PIP5K1A
[5] = system: PIP5K1C
[6] = system: PIP5K2B
[7] = system: T1, PIP5K2C
T1 construct: gene PIP4K2C

[8] = system: T2, PKAC-alpha
T2 construct: gene PRKACA

[9] = system: T3, PKAC-beta
T3 construct: gene PRKACB

[10] = system: PKMYT1
[11] = system: PKN1
[12] = system: PKN2
[13] = system: PLK1
[14] = system: PLK2
[15] = system: PLK3
[16] = system: PLK4
[17] = system: PRKCD
[18] = system: PRKCE
[19] = system: PRKCH
[20] = system: PRKCI
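Further: KINOMEscan kinase panel screen.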

| Compound | %Inh [1] [%] | %Inh [2] [%] | %Inh [3] [%] | %Inh [4] [%] | %Inh [5] [%] | %Inh [6] [%] | %Inh [7] [%] | %Inh [8] [%] | %Inh [9] [%] | %Inh [10] [%] | %Inh [11] [%] | %Inh [12] [%] | %Inh [13] [%] | %Inh [14] [%] | %Inh [15] [%] | %Inh [16] [%] | %Inh [17] [%] | %Inh [18] [%] | %Inh [19] [%] | %Inh [20] [%] |
| --- | --- | --- | --- | --- | --- | --- | --- | --- | --- | --- | --- | --- | --- | --- | --- | --- | --- | --- | --- | --- |
| CCCc1ccc(S(=O)(=O)NC2CCN(c3ccnc(Nc4ccc(F)cc4)n3)C2)cc1 (centres unmarked) [GSK1379715] | 0 | 0 | 0 | 19 | 42 | 10 | 47 | 81 | 0 | 12 | 7 | 0 | 0 | 0 | 0 | 0 | 0 | 17 | 11 | 0 |
| Nc1ncnc2[nH]c(-c3ccccc3)nc12 [AH5015] | 0 | 0 | 21 | 0 | 29 | 0 | 21 | 1 | 7 | 0 | 0 | 0 | 2 | 16 | 0 | 99.9 | 0 | 14 | 18 | 0 |
| Cc1cccc(-c2nc(-c3ccc(S(C)(=O)=O)cc3)sc2-c2ccnc(NCCc3ccccc3)c2)c1 | 0 | 9 | 0 | 2 | 17 | 22 | 7 | 0 | 17 | 0 | 6 | 13 | 0 | 5 | 0 | 7 | 8 | 0 | 14 | 6 |
| CS(=O)(=O)c1ccc(-c2c(-c3ncn[nH]3)sc(N3CCOCC3)c2C#N)cc1 | 0 | 0 | 0 | 0 | 0 | 14 | 0 | 0 | 7 | 0 | 17 | 0 | 8 | 8 | 16 | 28 | 41 | 42 | 5 | 24 |
| NC(=O)c1nnc2ccccc2c1N | 1 | 0 | 0 | 0 | 38 | 0 | 13 | 13 | 16 | 15 | 1 | 38 | 28 | 8 | 10 | 19 | 0 | 15 | 0 | 28 |
| CC(C)(C)c1ccc(C(=O)Nc2cn3cc(Cl)ccc3n2)cc1 | 0 | 13 | 0 | 0 | 44 | 0 | 48 | 8 | 0 | 0 | 0 | 1 | 13 | 0 | 1 | 0 | 4 | 13 | 2 | 100 |
| Cc1cccc(-c2nc(Nc3cccc(C(N)=O)c3)c3ccccc3n2)n1 [GW876019] | 3 | 9 | 4 | 12 | 50 | 0 | 50 | 0 | 36 | 32 | 0 | 0 | 0 | 0 | 4 | 0 | 7 | 0 | 0 | 24 |
| COc1cc(Nc2nccc(N3CCC(NC(=O)Nc4cc(C)ccc4C)C3)n2)cc(OC)c1OC (centres unmarked) [GSK1379762] | 0 | 0 | 0 | 0 | 21 | 16 | 70 | 5 | 0 | 0 | 41 | 0 | 0 | 0 | 0 | 28 | 0 | 0 | 7 | 33 |
| COc1ccc2nc(-c3cccc(C)n3)nc(Nc3ccncc3)c2c1 [GSK204919] | 0 | 0 | 0 | 4 | 28 | 0 | 0 | 3 | 0 | 1 | 3 | 0 | 0 | 0 | 0 | 0 | 0 | 0 | 30 | 31 |
| Cn1ccc2ncnc(Oc3cccc(C(=O)Nc4ccccc4)c3)c21 | 1 | 0 | 14 | 0 | 0 | 17 | 8 | 8 | 0 | 16 | 0 | 0 | 0 | 0 | 0 | 2 | 2 | 0 | 0 | 0 |

From publication PMC5540273 (PLoS ONE, 2017)
